Here are results for eight molecules from PubChem BioAssay (Tox21).

Records with an inconclusive call do not appear. A structure can be active in one record and inactive in another. Calls of active or inactive are those of the source. Unless noted, calls follow the shape of the dose curve; as a rule, active = well fitted curve in the direction sought with a large enough effect in the repeat runs; inconclusive = weak or mixed curves; inactive = no such curve, though single readings can be large; an effect the other way counts as inactive or inconclusive.

A short description of experiment [1]: qHTS assay to identify small molecule antagonists of the sonic hedgehog signaling (Shh) pathway (AID 1259369; calls by dose curve; also: nearly all actives have a fitted effect of over 45% in size). Put shortly:
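3T3Gli1-Luc, conditioned-medium-stimulated, 24hr cpd, 37C/5% CO2; Gli1-driven firefly Luc luminescence after 30min RT with luciferase reagent. Cells plated 4hr before cpd.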
(Quantitative high-throughput screening tests each substance at several concentrations.)

The target of experiment [2] is Estrogen receptor beta (Homo sapiens) (UniProt Q92731). The experiment is described as follows: qHTS assay to identify small molecule agonists of the estrogen receptor beta (ER-beta) signaling pathway (AID 1259377; active = well fitted activation curve with a large enough effect in the signal ratio in the repeat runs, not every such curve was filed as active; the % refers to the signal ratio; also: potency is read from the fitted curve at half-maximal effect). In short, it runs like this:
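HEK293T ER-beta-UAS-bla; 2% charcoal-stripped FBS; cells pre-incubated 6 hr, compound 16 hr, 37C/5% CO2; LiveBLAzer B/G FRET substrate 2 h RT; fluorescence intensity read.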

For experiment [3] the target is unchanged. Briefly: qHTS assay to identify small molecule antagonists of the estrogen receptor beta (ER-beta) signaling pathway (AID 1259378; active = well fitted inhibition curve with a large enough effect in the signal ratio in the repeat runs, not every such curve was filed as active; the % refers to the signal ratio). Put shortly: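 ER-beta-UAS-bla HEK293T (GripTite) cells in 2% charcoal-stripped FBS medium were preincubated 6 hr at 37C, dosed with compound, then stimulated with 1 nM E2 (final) for 16 hr; beta-lactamase reporter read by B/G FRET fluorescence after 2 hr substrate loading.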

Experiment [4] in a line: qHTS assay to identify small molecule agonists of the androgen receptor (AR) signaling pathway in the presence of an antagonist - cell viability counter screen (AID 1259379).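 Also: MDA-kb2 human breast cancer cells carrying an MMTV luciferase reporter; series mostly up to about 92 µM; nearly all actives have a fitted effect of over 25% in size.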 Put shortly:
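Cells: MDA-kb2 (MMTV-luc, AR and GR elements), 3,000/well, 5 hr settle. Added: nilutamide 3.0uM final, then compounds (15 conc.). Incubation: 16 hr, 37C, no CO2. Read-out: CellTiter-Fluor, 1 hr, fluorescence.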

A short description of experiment [5]: qHTS assay to identify small molecule agonists of the estrogen receptor beta (ER-beta) signaling pathway - cell viability counter screen (AID 1259380). Also: nearly all actives have a fitted effect of over 30% in size. Put shortly:
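HEK293T ER-beta-UAS-bla; 2% CS-FBS; 6 hr pre-plate, 16 hr cpd at 37C/5% CO2; LiveBLAzer read first, then CellTiter-Glo 30 min RT, luminescence.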

Experiment [6] in a line: qHTS assay to identify small molecule antagonists of the estrogen receptor beta (ER-beta) signaling pathway - cell viability counter screen (AID 1259382). Also: series mostly up to about 92 µM; nearly all actives have a fitted effect of over 55% in size. In short, it runs like this: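 Cells: ER-beta-UAS-bla HEK293T, 2,000/well, 2% CS-FBS, 6 hr settle. Cpd + E2 (1nM final), 16 hr, 37C/5% CO2. Bla FRET substrate 2 hr RT, then CellTiter-Glo 30 min RT, luminescence.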
Experiment [7] concerns the target Estrogen receptor (Homo sapiens) (UniProt P03372). The experiment is described as follows: qHTS assay to identify small molecule agonists of the estrogen receptor alpha (ER-alpha) signaling pathway in the presence of an antagonist (AID 1259383; calls by dose curve; also: top concentration of the series differs between compounds; nearly all actives have a fitted effect of over 15% in size). Put shortly: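 VM7Luc4E2, endog. ER-alpha + 4×ERE-luc; charcoal-stripped FBS, phenol red-free, 5 d; 24hr plating; +10.0nM ICI-182,780 (final); cpds 15 conc, 22hr, 37C/5% CO2; ONE-Glo luminescence.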

Experiment [8] is described as follows: qHTS assay to identify small molecule agonists or antagonists of the thyroid stimulating hormone receptor (TSHR) signaling pathway - wild type cell line counter screen (AID 1259384; calls by dose curve). Put shortly:
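Wild-type HEK293 cells were plated 18 h at 37 C/5% CO2, pin-dosed with compound plus Ro20-1724 medium, held 30 min at room temperature, then given cAMP-d2 and anti-cAMP-cryptate; fluorescence was read after 1 h. Fifteen concentrations, triplicate.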

Experiment [9] can be described thus: qHTS assay to identify small molecule agonists of the estrogen receptor alpha (ER-alpha) signaling pathway in the presence of an antagonist - cell viability counter screen (AID 1259386).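 Also: series mostly up to about 92 µM; cells exposed to compounds for 22 h at 37 °C before the viability read; nearly all actives have a fitted effect of over 30% in size.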 Put shortly: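 VM7Luc4E2, stripped-serum pre-culture 5 d; 24hr plating; +ICI-182,780 10.0nM final; cpds 15 conc, 22hr, 37C/5% CO2; CellTiter-Fluor added at 21hr, fluorescence 1hr later.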

For experiment [10], the target named is Progesterone receptor (Homo sapiens) (UniProt P06401). Briefly: qHTS assay to identify small molecule agonists of the progesterone receptor (PR) signaling pathway (AID 1346784; calls by dose curve; also: nearly all actives have a fitted effect of over 30% in size). In short, it runs like this:
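Beta-lactamase reporter read-out: after 16 hr compound treatment at 37C and a further 2 hr at room temperature with LiveBLAzer B/G FRET substrate, fluorescence was measured in PR-UAS-bla HEK 293T cells grown in 2% charcoal-stripped serum.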

The target is the same in experiment [11]. Briefly: qHTS assay to identify small molecule antagonists of the progesterone receptor (PR) signaling pathway (AID 1346795; active = well fitted inhibition curve with a large enough effect in the signal ratio in the repeat runs, not every such curve was filed as active; the % refers to the signal ratio; also: potency is read from the fitted curve at half-maximal effect). Put shortly:
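Read-out is fluorescence from the LiveBLAzer B/G FRET substrate, cleaved by a UAS-controlled beta-lactamase in PR-UAS-bla HEK293T cells after 16 hr exposure to compound plus 1 nM promegestone (final), followed by 2 hr at room temperature.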

Experiment [12] is described as follows: qHTS assay to identify small molecule antagonists of the progesterone receptor (PR) signaling pathway - cell viability counter screen (AID 1346798).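 Also: HEK293T PR-UAS-bla cells stimulated with the agonist R5020; series mostly up to about 92 µM; nearly all actives have a fitted effect of over 50% in size.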 Put shortly:
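HEK293T PR-UAS-bla, 2% charcoal-stripped FBS; 4 hr pre-plate; cpd + R5020, 16 h 37C; LiveBLAzer read first; then CellTiter-Glo 30 min RT, luminescence.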

The nature of experiment [13]: qHTS assay to identify small molecule agonists of the progesterone receptor (PR) signaling pathway - cell viability counter screen (AID 1346799; calls by dose curve; also: nearly all actives have a fitted effect of over 45% in size). Put shortly: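 Luminescence from CellTiter-Glo, added after the beta-lactamase FRET read in the same wells, gave cytotoxicity in PR-UAS-bla HEK293T cells treated with compounds for 16 hr at 37C.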
The nature of experiment [14]: qHTS assay to identify small molecule antagonists of the TGF-beta/Smad signaling pathway - cell viability counter screen (AID 1346824). Also: nearly all actives have a fitted effect of over 50% in size. Put shortly: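 SBE-bla HEK 293T cells were plated overnight at 37 C, then given compounds in DMSO plus TGF-beta1 (added as 0.25 ng/mL solution) for 5 hr. After the bla read, CellTiter-Glo was added to the same wells and luminescence read after 30 min at room temperature.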

Experiment [15] in a line: qHTS assay to identify small molecule agonists of the TGF-beta/Smad signaling pathway - cell viability counter screen (AID 1346829). Also: top concentration of the series differs between compounds; nearly all actives have a fitted effect of over 45% in size. In short, it runs like this: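 HEK 293T SBE-bla line, 5 hr compound exposure at 37 C, multiplexed CellTiter-Glo viability read by luminescence.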
Experiment [16] is described as follows: qHTS assay to identify small molecule agonists of the TGF-beta/Smad signaling pathway (AID 1346859; active = well fitted activation curve with a large enough effect in the signal ratio in the repeat runs, not every such curve was filed as active; the % refers to the signal ratio; also: series mostly up to about 77 µM). Put shortly:
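SBE-bla HEK 293T, 4,000 cells/well, plated o/n; cpd in DMSO, 5 hr, 37 C/5% CO2; B/G FRET substrate 2 hr RT; ex 405, em 460/530 nm.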

The target of experiment [17] is Thyrotropin-releasing hormone receptor (Homo sapiens) (UniProt P34981). The experiment is described as follows: qHTS assay to identify small molecule antagonists of the thyrotropin-releasing hormone receptor (TRHR) signaling pathway (AID 1346877; active = well fitted inhibition curve with a large enough effect in the repeat runs, not every such curve was filed as active; also: series mostly up to about 51 µM). In short, it runs like this:
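Intracellular calcium fluorescence, read kinetically every second over 3 min, reports TRH-evoked signalling in HEK293 cells carrying TRHR. Test compounds were added 5 min ahead of a 1 nM TRH challenge.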

Experiment [18] has the same target. Briefly: qHTS assay to identify small molecule agonists of the thyrotropin-releasing hormone receptor (TRHR) signaling pathway (AID 1346891; calls by dose curve; also: series mostly up to about 58 µM). Put shortly: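 Intracellular calcium rise, read as fluorescence every second for 3 min, served as the agonist signal in dye-loaded HEK293 cells expressing TRHR; each compound ran at 15 concentrations in triplicate.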
Experiment [19] deals with Thyrotropin receptor (Homo sapiens) (UniProt P16473). Briefly: qHTS assay to identify small molecule antagonists of the thyroid stimulating hormone receptor (TSHR) signaling pathway (AID 1259385; calls by dose curve; also: nearly all actives have a fitted effect of over 20% in size). Put shortly: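 TSHR-HEK293 cells were plated and held 18 h at 37C/5% CO2, then given compound plus Ro20-1724 and stimulated with TSH at 1.5 ng/mL final. After 30 min at room temperature, cAMP was detected with cAMP-d2/anti-cAMP-cryptate (1 h) by fluorescence.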

Experiment [20] has as its target Androgen receptor (Homo sapiens) (UniProt P10275). The experiment is described as follows: qHTS assay to identify small molecule agonists of the androgen receptor (AR) signaling pathway in the presence of an antagonist (AID 1259381; calls by dose curve; also: nearly all actives have a fitted effect of over 15% in size). In short, it runs like this: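 MDA-kb2 cells, 3,000/well, rested 5hr at 37C/0% CO2 → nilutamide 3.0uM final or buffer → compounds, 15 conc. → 16hr at 37C → ONE-Glo, 30min RT → luminescence.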

Chain of Thyrotropin-releasing hormone receptor (Homo sapiens) (P34981 whole entry, looked up): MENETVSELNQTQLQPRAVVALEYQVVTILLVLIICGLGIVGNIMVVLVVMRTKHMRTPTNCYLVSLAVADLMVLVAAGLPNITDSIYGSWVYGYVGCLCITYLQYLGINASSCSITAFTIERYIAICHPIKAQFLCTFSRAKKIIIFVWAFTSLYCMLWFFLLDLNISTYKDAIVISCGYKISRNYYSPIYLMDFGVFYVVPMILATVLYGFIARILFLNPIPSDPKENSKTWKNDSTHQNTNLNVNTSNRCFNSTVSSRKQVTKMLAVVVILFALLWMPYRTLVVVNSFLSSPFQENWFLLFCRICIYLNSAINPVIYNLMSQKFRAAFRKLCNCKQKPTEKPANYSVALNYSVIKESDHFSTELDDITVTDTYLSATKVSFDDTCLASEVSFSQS
Chain of Thyrotropin receptor (Homo sapiens) (P16473 whole entry, looked up): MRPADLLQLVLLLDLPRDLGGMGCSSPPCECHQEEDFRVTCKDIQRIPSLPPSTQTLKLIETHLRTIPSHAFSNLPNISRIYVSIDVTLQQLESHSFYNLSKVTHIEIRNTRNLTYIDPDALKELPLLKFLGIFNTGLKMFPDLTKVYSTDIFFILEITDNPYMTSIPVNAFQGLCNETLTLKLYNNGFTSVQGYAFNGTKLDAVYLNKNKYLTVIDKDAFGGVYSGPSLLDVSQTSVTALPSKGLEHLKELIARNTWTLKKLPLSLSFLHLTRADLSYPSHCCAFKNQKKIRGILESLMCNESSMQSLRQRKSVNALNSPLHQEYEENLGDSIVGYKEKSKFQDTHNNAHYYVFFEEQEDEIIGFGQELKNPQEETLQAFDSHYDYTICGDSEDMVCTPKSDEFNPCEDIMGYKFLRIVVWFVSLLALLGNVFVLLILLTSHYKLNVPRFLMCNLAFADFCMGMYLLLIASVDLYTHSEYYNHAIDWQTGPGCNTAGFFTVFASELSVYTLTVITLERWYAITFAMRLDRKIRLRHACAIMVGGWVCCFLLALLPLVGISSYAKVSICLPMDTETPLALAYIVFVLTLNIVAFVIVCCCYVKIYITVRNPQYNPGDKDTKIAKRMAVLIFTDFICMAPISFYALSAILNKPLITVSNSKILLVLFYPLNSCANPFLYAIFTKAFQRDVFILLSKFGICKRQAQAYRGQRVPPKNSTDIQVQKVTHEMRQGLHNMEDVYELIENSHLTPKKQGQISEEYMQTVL
Chain of Estrogen receptor beta (Homo sapiens) (Q92731 whole entry, looked up): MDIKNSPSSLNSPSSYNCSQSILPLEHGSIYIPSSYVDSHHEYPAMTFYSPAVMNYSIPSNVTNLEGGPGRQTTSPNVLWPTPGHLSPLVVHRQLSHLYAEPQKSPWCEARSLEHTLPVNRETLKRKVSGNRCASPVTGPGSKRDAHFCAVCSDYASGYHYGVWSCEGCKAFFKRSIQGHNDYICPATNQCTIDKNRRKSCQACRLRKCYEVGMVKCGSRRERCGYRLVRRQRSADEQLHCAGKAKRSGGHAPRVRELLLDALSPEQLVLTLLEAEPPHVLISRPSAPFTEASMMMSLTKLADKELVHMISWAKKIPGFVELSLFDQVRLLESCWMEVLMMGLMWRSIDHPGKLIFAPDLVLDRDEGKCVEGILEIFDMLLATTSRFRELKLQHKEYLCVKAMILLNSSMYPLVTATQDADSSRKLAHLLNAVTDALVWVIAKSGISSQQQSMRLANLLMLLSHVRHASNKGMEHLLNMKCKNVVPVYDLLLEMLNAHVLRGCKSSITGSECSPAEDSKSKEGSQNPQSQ
Chain of Androgen receptor (Homo sapiens) (P10275 whole entry, looked up): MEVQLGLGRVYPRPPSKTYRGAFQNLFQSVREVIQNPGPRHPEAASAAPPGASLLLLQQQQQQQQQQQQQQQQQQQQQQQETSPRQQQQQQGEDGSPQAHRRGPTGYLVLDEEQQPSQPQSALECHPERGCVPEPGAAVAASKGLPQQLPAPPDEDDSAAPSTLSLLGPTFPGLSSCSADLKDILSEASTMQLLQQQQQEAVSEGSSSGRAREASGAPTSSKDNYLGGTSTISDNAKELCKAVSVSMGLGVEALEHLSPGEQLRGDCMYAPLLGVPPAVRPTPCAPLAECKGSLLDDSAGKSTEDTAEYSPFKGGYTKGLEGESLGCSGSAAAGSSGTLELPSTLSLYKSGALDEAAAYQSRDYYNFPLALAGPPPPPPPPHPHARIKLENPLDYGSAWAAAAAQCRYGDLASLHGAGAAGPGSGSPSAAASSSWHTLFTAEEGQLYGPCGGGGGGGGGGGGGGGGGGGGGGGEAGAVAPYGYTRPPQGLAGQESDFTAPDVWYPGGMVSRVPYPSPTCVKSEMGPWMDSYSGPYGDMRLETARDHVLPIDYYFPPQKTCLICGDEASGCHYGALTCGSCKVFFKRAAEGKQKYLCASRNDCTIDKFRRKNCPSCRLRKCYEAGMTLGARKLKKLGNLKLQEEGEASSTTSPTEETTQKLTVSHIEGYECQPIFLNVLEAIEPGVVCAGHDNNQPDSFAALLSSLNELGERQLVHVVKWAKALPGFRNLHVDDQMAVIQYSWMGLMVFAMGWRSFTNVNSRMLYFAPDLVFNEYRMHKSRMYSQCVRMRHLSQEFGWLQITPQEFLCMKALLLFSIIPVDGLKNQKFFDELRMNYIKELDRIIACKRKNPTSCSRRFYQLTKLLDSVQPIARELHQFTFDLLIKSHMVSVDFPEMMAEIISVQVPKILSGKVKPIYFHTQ
Chain of Estrogen receptor (Homo sapiens) (P03372 whole entry, looked up): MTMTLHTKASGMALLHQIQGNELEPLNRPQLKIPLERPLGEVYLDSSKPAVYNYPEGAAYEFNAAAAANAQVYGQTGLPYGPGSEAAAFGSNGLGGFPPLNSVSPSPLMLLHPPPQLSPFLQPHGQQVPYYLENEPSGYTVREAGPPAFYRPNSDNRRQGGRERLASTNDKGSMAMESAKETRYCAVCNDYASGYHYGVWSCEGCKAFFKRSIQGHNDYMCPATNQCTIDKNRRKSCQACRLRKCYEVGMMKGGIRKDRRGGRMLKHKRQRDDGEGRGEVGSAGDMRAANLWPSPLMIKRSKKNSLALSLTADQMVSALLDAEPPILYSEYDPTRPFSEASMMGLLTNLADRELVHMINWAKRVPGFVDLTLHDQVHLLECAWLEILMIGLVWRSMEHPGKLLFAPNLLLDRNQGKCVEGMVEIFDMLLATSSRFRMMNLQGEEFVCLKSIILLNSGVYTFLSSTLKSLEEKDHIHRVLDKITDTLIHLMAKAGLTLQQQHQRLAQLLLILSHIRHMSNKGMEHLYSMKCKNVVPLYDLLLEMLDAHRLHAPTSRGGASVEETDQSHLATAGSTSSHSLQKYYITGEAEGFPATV
Chain of Progesterone receptor (Homo sapiens) (P06401 whole entry, looked up): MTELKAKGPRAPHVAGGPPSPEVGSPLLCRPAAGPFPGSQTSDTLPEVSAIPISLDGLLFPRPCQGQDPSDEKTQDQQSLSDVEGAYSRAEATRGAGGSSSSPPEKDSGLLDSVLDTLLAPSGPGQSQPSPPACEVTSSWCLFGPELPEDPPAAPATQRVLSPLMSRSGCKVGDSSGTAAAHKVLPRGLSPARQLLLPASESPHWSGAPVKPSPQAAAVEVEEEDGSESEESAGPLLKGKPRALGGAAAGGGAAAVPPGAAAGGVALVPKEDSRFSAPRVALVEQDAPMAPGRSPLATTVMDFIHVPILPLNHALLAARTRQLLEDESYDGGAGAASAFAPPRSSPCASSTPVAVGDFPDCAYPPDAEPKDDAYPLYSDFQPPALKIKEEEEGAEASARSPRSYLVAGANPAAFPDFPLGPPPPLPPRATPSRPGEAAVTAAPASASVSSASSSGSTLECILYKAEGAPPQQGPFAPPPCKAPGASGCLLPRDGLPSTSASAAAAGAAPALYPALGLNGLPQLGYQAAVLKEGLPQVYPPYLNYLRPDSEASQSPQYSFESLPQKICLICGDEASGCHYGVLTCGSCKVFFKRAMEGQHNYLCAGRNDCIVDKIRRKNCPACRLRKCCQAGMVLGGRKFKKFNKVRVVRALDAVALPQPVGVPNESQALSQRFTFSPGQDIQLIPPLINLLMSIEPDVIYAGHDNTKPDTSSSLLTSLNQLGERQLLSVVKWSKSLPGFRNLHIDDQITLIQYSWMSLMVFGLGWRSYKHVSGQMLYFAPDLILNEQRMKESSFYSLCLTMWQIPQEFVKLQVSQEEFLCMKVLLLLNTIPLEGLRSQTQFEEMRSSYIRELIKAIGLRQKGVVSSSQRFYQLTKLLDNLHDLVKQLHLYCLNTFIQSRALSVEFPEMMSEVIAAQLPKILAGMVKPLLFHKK

As for `C=C(C)C(=O)OCCCCOC(=O)C(=C)C`, the Potency entry in experiment [1], in experiment [2], in experiment [3], in experiment [4], in experiment [5] and in [6] was “inactive” in each case. Further, the Potency entry in [7], in experiment [9], in experiment [10], in [11], in [12] and in experiment [13] was “inactive” each time. In addition, the Potency entry in experiment [14], in experiment [15] and in [17] was “inactive” each time. For the same molecule, the call in experiment [8], in [16] and in experiment [18] was inactive.

`CCCN(CCC)C(=O)Cc1c(-c2ccc(Cl)cc2)nc2ccc(Cl)cn12`: the Potency result in experiment [1], in experiment [2], in [3], in [4], in experiment [7] and in [19] was “inactive” each time. Moreover, the Potency result in experiment [12], in [13], in experiment [14], in experiment [15] and in experiment [17] was “inactive” throughout. Further, the result in [8], in experiment [16] and in experiment [18] was inactive. For the same molecule, in experiment [11], the Potency is 10.6 µM (active).

For the molecule `O=C(O)COc1cc(Cl)c(Cl)cc1Cl`, the Potency result in [1], in [2], in experiment [3], in [4], in experiment [5] and in experiment [20] was “inactive” in each case. For the same molecule, the Potency result in [6], in [19], in experiment [9], in experiment [11], in [12] and in [14] was “inactive” each time. Besides, the Potency entry in experiment [15] was “inactive”. In experiment [8], the molecule was called inactive.

Regarding `SCc1ccccc1`, the Potency entry in experiment [1], in experiment [2], in [3], in [4], in experiment [5] and in [6] was “inactive” in each case. In addition, the Potency result in experiment [7], in [19], in experiment [10], in experiment [12], in experiment [13] and in experiment [14] was “inactive” in each case. Also, the Potency result in experiment [15] and in experiment [17] was “inactive” each time. Also, the call in experiment [8], in experiment [16] and in experiment [18] was inactive.

For `C[N+](C)(C)CC1CO1` (centres undefined), the Potency entry in experiment [1], in experiment [2], in [4], in experiment [5], in [20] and in [6] was “inactive” in each case. Besides, the Potency result in [7], in [19], in experiment [9], in experiment [10], in experiment [11] and in experiment [12] was “inactive” each time. Besides, the Potency entry in [14], in experiment [15] and in experiment [17] was “inactive” throughout. The call in experiment [8], in experiment [16] and in experiment [18] was inactive.

Consider `Clc1ccc(Cl)c(Cl)c1`, for which the Potency result in experiment [1], in experiment [3], in [4], in experiment [5], in experiment [6] and in experiment [19] was “inactive” throughout. Moreover, the Potency result in [9], in experiment [10], in [11], in [12], in experiment [13] and in experiment [14] was “inactive” in each case. Besides, the Potency entry in experiment [15] and in experiment [17] was “inactive” in each case. For the same molecule, the Potency in experiment [2] was 59.5 µM (active) and inactive. Moreover, the molecule was called inactive in experiment [8], in experiment [16] and in experiment [18].

With `CC(C)CCCCCCCOC(=O)c1ccccc1C(=O)OCCCCCCCC(C)C`, the Potency result in experiment [1], in experiment [2], in [3], in [4], in experiment [5] and in [6] was “inactive” each time. The Potency result in experiment [19], in [9], in [10], in experiment [11], in [12] and in [14] was “inactive” throughout. For the same molecule, the Potency entry in [15] and in experiment [17] was “inactive” throughout. The molecule was classed as inactive in [8], in experiment [16] and in [18].

In the case of `COCc1cnc(C2=NC(C)(C(C)C)C(=O)N2)c(C(=O)O)c1` (centres undefined), the Potency entry in experiment [1], in experiment [2], in experiment [3], in experiment [4], in experiment [5] and in experiment [20] was “inactive” throughout. Also, the Potency result in [6], in experiment [7], in experiment [19], in experiment [10], in experiment [11] and in experiment [12] was “inactive” throughout. Also, the Potency entry in [14], in experiment [15] and in experiment [17] was “inactive” each time. For the same molecule, the call in experiment [16] and in experiment [18] was inactive.
